Each molecule was assayed against AMP-activated protein kinase, AMPK (Homo sapiens) (UniProt P54646+O43741+P54619+Q9UGJ0+Q9Y478+Q13131+Q9UGI9) (assay: AMP-dependent Kinase enzyme assay. An in vitro enzyme assay that detects ADP turnover that is directly proportional to AMPK activity. This uses naive AMPK that is activated during the assay with MK-8722). Settings: 30 µM.
Assay type: functional
Parameters: scale not given: direction of the effect not stated beside the values

SMILES | Percent Effect
Cn1cc(Cl)c(CN(Cc2ccsc2)CC2CCCO2)n1 (stereo not given) | 2.65%
Cc1cnc(CCNC(=O)NCCc2ccc(O)cc2)s1 | 38.4%
O=C(CCCN1CCCCC1)N[C@H](C(=O)O)c1cccc(F)c1F | 6.38%
Cc1ccccc1NC(=O)CCNC(=O)c1ccoc1 | -10.8%
COc1ccc(N2CCN(Cc3nc(CSC)no3)CC2=O)cc1 | 1.27%
Clc1cc(NCc2nccs2)nc2[nH]ccc12 | 15.1%
CN(C(=O)c1ccc2c(c1)nc(N1CC[C@H](O)C1)n2C)C1CCSCC1 | 9.79%
CCOc1ccc(Br)cc1S(=O)(=O)N(CC)Cc1ccc(N(C)C)cc1 | -7.47%
C[C@@H]1CN(Cc2nc(C(N)=O)no2)CC[C@@]1(O)C1CCOCC1 | 5.22%
c1ccc(Cc2noc(-c3ccc(NCC4CCCCO4)nc3)n2)cc1 (stereo not given) | 3.99%
Cc1c(Br)cccc1CSc1nnc(CO)n1C | 4.59%
CCCn1cc(CN2CCOCC2c2[nH]ncc2C)cn1 (stereo not given) | 14.3%
O=C(c1ccccc1)C1CCN(C(=O)CC2COCCN2)CC1 (stereo not given) | 1.36%
Cc1cc(-c2cnc(N3CCCC3)nc2C(C)C)on1 | 16.6%
Cc1cc(-c2cnc(N3CCCC(C)C3)nc2C(C)C)on1 (stereo not given) | 10.4%
COc1ncc(NCc2ccsc2)cc1C(N)=O | 5.38%
O=C(NC1CCCCC1)N1C[C@H]2CN(c3cnccn3)C[C@@]2(C(=O)O)C1 | 2.64%
Cc1cc(-c2cnc(N3CCC(C(N)=O)CC3)nc2C(C)C)on1 | 21.5%
Cc1ccc(CNCc2nccn2C)c(OC(C)(C)C)c1 | -4.8%
Cc1cc(C(=O)N2CCNC(=O)C2)c(C)n1CC(F)(F)F | 1.02%

Reference: ChEMBL document CHEMBL3988442, “University of Dundee, Small-Polar-MMV Screening Library” (2021)
